Experimental data as given in PubChem BioAssay (Tox21).
Results filed as inconclusive are left out. Calls of active or inactive are those of the source. Unless noted, calls follow the shape of the dose curve; as a rule, active = well fitted curve in the direction sought with a large enough effect in the repeat runs; inconclusive = weak or mixed curves; inactive = no such curve, though single readings can be large; an effect the other way counts as inactive or inconclusive.

How the values were obtained:
[1] = qHTS assay to identify small molecule agonists of the sonic hedgehog signaling (Shh) pathway (AID 1259368; calls by dose curve;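 also: NIH/3T3-derived 3T3Gli1-Luc cells carrying a stable Gli1-driven firefly luciferase reporter; series mostly up to about 92 µM; nearly all actives have a fitted effect of over 15% in size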)
Summary of the method: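 Mouse fibroblast (NIH/3T3) reporter cells with stably integrated Gli1-Luc were treated 24 hr with compound; firefly luciferase luminescence served as the read-out.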

[2] = qHTS assay to identify small molecule antagonists of the sonic hedgehog signaling (Shh) pathway (AID 1259369; calls by dose curve; also: nearly all actives have a fitted effect of over 45% in size)
Summary of the method: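 Conditioned medium drives Shh signalling in 3T3Gli1-Luc cells; compounds in DMSO co-applied, 24hr at 37 C, then luciferase luminescence.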

[3] = molecular target: Estrogen receptor beta (Homo sapiens) (UniProt Q92731); assay: qHTS assay to identify small molecule agonists of the estrogen receptor beta (ER-beta) signaling pathway (AID 1259377; active = well fitted activation curve with a large enough effect in the signal ratio in the repeat runs, not every such curve was filed as active; the % refers to the signal ratio)
Chain of Estrogen receptor beta (Homo sapiens) (Q92731 whole entry, looked up): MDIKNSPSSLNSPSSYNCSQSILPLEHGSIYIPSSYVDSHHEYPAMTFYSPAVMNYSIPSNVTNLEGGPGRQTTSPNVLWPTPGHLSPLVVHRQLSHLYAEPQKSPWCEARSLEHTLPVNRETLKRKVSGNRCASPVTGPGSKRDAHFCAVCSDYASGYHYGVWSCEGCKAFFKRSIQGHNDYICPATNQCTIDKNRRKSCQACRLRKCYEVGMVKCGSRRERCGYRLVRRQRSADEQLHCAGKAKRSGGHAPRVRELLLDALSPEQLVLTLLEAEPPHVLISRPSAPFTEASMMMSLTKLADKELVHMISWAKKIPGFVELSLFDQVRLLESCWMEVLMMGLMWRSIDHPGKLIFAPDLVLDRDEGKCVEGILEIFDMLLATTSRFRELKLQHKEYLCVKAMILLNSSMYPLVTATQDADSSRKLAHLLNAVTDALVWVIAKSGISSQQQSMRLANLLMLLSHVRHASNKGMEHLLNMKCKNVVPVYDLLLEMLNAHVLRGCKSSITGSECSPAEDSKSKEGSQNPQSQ
Summary of the method: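 Ratiometric beta-lactamase FRET read-out came after 2 h substrate loading at room temperature. It followed 16 h compound treatment at 37C of GripTite HEK293T cells carrying a UAS-bla reporter, plated in 2% charcoal-stripped FBS medium.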

[4] = molecular target: Estrogen receptor beta (Homo sapiens) (UniProt Q92731); assay: qHTS assay to identify small molecule antagonists of the estrogen receptor beta (ER-beta) signaling pathway (AID 1259378; active = well fitted inhibition curve with a large enough effect in the signal ratio in the repeat runs, not every such curve was filed as active; the % refers to the signal ratio)
Summary of the method: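 ER-beta-UAS-bla HEK293T (GripTite) cells in 2% charcoal-stripped FBS medium were preincubated 6 hr at 37C, dosed with compound, then stimulated with 1 nM E2 (final) for 16 hr; beta-lactamase reporter read by B/G FRET fluorescence after 2 hr substrate loading.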

[5] = qHTS assay to identify small molecule agonists of the androgen receptor (AR) signaling pathway in the presence of an antagonist - cell viability counter screen (AID 1259379);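 also: MDA-kb2 human breast cancer cells carrying an MMTV luciferase reporter; series mostly up to about 92 µM; nearly all actives have a fitted effect of over 25% in size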
Summary of the method: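 A CellTiter-Fluor read-out measured viability of MDA-kb2 reporter cells (MMTV promoter with AR and GR response elements). Treatment: nilutamide 3.0uM final with compounds at 15 concentrations, 16 hr, 37C, 0% CO2.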

[6] = qHTS assay to identify small molecule agonists of the estrogen receptor beta (ER-beta) signaling pathway - cell viability counter screen (AID 1259380); also: nearly all actives have a fitted effect of over 30% in size
Summary of the method: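 Cells used were ER-beta-UAS-bla HEK293T in medium with 2% charcoal-stripped FBS. They were treated for 16 hr at 37C. Viability came from CellTiter-Glo luminescence.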

[7] = molecular target: Androgen receptor (Homo sapiens) (UniProt P10275); assay: qHTS assay to identify small molecule agonists of the androgen receptor (AR) signaling pathway in the presence of an antagonist (AID 1259381; calls by dose curve; also: nearly all actives have a fitted effect of over 15% in size)
Chain of Androgen receptor (Homo sapiens) (P10275 whole entry, looked up): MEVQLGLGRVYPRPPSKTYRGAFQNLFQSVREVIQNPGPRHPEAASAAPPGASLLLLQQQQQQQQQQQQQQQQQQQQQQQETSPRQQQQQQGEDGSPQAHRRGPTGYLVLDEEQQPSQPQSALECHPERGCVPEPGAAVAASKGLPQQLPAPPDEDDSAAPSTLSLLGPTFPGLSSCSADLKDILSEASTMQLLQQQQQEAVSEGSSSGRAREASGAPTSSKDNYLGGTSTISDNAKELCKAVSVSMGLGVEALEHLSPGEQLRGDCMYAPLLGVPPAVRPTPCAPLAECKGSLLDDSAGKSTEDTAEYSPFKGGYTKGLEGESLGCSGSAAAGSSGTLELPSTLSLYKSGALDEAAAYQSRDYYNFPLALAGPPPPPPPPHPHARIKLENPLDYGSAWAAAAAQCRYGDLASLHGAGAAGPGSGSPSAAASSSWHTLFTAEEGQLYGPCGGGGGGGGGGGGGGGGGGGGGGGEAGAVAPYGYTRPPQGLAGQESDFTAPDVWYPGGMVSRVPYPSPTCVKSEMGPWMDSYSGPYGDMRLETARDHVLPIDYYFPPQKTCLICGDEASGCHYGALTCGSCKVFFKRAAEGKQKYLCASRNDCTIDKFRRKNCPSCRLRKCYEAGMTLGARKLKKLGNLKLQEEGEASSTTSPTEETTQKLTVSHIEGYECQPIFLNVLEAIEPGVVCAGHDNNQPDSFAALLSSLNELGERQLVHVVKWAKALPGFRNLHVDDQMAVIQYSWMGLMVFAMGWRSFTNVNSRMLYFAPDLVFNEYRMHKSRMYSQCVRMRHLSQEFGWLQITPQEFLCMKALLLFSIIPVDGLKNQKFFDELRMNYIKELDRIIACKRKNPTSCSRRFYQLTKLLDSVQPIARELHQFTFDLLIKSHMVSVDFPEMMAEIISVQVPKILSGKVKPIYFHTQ
Summary of the method: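 Using human MDA-kb2 cells with an MMTV promoter–luciferase construct (AR and GR response elements), agonist activity is scored under 3.0uM nilutamide (final) co-treatment; 16hr incubation, 37C, luminescence readout via ONE-Glo.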

[8] = qHTS assay to identify small molecule antagonists of the estrogen receptor beta (ER-beta) signaling pathway - cell viability counter screen (AID 1259382); also: series mostly up to about 92 µM; nearly all actives have a fitted effect of over 55% in size
Summary of the method: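 Agonist-stimulated (1nM E2) ER-beta-UAS-bla HEK293T cells are incubated with library compounds for 16 hr at 37C. Cell viability is then assessed in the reporter-assay wells by adding CellTiter-Glo and reading luminescence after 30 min.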

[9] = qHTS assay to identify small molecule agonists or antagonists of the thyroid stimulating hormone receptor (TSHR) signaling pathway - wild type cell line counter screen (AID 1259384; calls by dose curve)
Summary of the method: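 Wild-type HEK293 cells were plated 18 h at 37 C/5% CO2, pin-dosed with compound plus Ro20-1724 medium, held 30 min at room temperature, then given cAMP-d2 and anti-cAMP-cryptate; fluorescence was read after 1 h. Fifteen concentrations, triplicate.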

[10] = qHTS assay to identify small molecule agonists of the estrogen receptor alpha (ER-alpha) signaling pathway in the presence of an antagonist - cell viability counter screen (AID 1259386);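 also: series mostly up to about 92 µM; cells exposed to compounds for 22 h at 37 °C before the viability read; nearly all actives have a fitted effect of over 30% in size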
Summary of the method: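 ICI-182,780 at 10.0nM final accompanies the compound titration (15 concentrations, 22hr, 37C) on VM7Luc4E2 cells. The CellTiter-Fluor fluorescence readout runs in the same wells as the luciferase assay.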

[11] = molecular target: Progesterone receptor (Homo sapiens) (UniProt P06401); assay: qHTS assay to identify small molecule agonists of the progesterone receptor (PR) signaling pathway (AID 1346784; calls by dose curve; also: nearly all actives have a fitted effect of over 30% in size)
Chain of Progesterone receptor (Homo sapiens) (P06401 whole entry, looked up): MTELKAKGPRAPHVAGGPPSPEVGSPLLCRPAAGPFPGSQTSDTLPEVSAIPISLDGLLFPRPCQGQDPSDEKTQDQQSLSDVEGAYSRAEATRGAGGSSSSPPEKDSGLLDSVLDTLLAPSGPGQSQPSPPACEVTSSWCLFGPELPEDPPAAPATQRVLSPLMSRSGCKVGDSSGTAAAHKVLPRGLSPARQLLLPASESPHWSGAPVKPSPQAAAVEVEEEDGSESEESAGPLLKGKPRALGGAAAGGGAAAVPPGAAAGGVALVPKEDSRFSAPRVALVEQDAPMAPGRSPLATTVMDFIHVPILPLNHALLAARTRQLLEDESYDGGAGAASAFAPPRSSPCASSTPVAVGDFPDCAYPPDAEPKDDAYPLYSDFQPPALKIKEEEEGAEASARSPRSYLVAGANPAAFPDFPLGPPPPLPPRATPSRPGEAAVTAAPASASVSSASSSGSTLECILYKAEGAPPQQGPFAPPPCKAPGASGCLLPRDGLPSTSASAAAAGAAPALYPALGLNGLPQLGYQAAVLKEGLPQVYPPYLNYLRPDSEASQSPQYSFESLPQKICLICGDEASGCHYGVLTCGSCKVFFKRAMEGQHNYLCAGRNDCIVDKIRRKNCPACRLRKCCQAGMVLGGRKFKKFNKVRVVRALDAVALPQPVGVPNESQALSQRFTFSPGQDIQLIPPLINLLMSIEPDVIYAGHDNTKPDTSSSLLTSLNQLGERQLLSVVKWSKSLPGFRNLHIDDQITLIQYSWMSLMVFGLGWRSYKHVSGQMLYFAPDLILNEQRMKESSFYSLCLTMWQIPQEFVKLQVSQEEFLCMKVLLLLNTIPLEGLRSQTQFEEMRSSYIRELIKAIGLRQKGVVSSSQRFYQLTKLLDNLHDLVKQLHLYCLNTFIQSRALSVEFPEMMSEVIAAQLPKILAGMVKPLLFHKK
Summary of the method: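 Agonist qHTS: compounds pinned onto 3,000 PR-UAS-bla HEK 293T cells per well in charcoal-stripped serum medium, 16hr at 37C, then beta-lactamase activity measured by LiveBLAzer FRET fluorescence after 2 hours at room temperature.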

[12] = molecular target: Progesterone receptor (Homo sapiens) (UniProt P06401); assay: qHTS assay to identify small molecule antagonists of the progesterone receptor (PR) signaling pathway (AID 1346795; active = well fitted inhibition curve with a large enough effect in the signal ratio in the repeat runs, not every such curve was filed as active; the % refers to the signal ratio)
Summary of the method: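 Antagonist mode with agonist R5020 at 1 nM final and 16 hr incubation at 37C. Reporter was beta-lactamase driven by UAS in HEK293T (PR-UAS-bla), 2% charcoal-stripped serum; signal from LiveBLAzer FRET substrate, 2 hr at room temperature.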

[13] = qHTS assay to identify small molecule antagonists of the progesterone receptor (PR) signaling pathway - cell viability counter screen (AID 1346798); also: series mostly up to about 92 µM; nearly all actives have a fitted effect of over 50% in size
Summary of the method: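 Cytotoxicity read as CellTiter-Glo luminescence (30 min, room temperature) in the same wells as the beta-lactamase readout. HEK293T PR-UAS-bla cells in charcoal-stripped 2% FBS received compound and R5020, then 16 h at 37C, 5% CO2.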

[14] = qHTS assay to identify small molecule agonists of the progesterone receptor (PR) signaling pathway - cell viability counter screen (AID 1346799; calls by dose curve; also: nearly all actives have a fitted effect of over 45% in size)
Summary of the method: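 Cytotoxicity measured by CellTiter-Glo luminescence (30 min, RT) in the same wells as the PR beta-lactamase agonist read. Those HEK293T cells had 16 h compound treatment at 37 C in 2% charcoal-stripped FBS medium.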

[15] = qHTS assay to identify small molecule antagonists of the TGF-beta/Smad signaling pathway - cell viability counter screen (AID 1346824); also: nearly all actives have a fitted effect of over 50% in size
Summary of the method: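 SBE-bla HEK 293T cells were plated overnight at 37 C, then given compounds in DMSO plus TGF-beta1 (added as 0.25 ng/mL solution) for 5 hr. After the bla read, CellTiter-Glo was added to the same wells and luminescence read after 30 min at room temperature.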

[16] = qHTS assay to identify small molecule agonists of the TGF-beta/Smad signaling pathway - cell viability counter screen (AID 1346829); also: top concentration of the series differs between compounds; nearly all actives have a fitted effect of over 45% in size
Summary of the method: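 Tox21 qHTS format: SBE-bla HEK 293T cells treated with DMSO-dissolved compounds for 5 hr; CellTiter-Glo luminescence after 30 min at room temperature.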

[17] = qHTS assay to identify small molecule agonists of the TGF-beta/Smad signaling pathway (AID 1346859; active = well fitted activation curve with a large enough effect in the signal ratio in the repeat runs, not every such curve was filed as active; the % refers to the signal ratio; also: series mostly up to about 77 µM)
Summary of the method: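 Fluorescence (ex 405 nm; em 460 and 530 nm) was read 2 h after LiveBLAzer FRET substrate at RT. The preceding compound treatment of overnight-plated SBE-bla HEK293T cells lasted 5 h at 37 C.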

[18] = molecular target: Thyrotropin-releasing hormone receptor (Homo sapiens) (UniProt P34981); assay: qHTS assay to identify small molecule antagonists of the thyrotropin-releasing hormone receptor (TRHR) signaling pathway (AID 1346877; active = well fitted inhibition curve with a large enough effect in the repeat runs, not every such curve was filed as active; also: series mostly up to about 51 µM)
Chain of Thyrotropin-releasing hormone receptor (Homo sapiens) (P34981 whole entry, looked up): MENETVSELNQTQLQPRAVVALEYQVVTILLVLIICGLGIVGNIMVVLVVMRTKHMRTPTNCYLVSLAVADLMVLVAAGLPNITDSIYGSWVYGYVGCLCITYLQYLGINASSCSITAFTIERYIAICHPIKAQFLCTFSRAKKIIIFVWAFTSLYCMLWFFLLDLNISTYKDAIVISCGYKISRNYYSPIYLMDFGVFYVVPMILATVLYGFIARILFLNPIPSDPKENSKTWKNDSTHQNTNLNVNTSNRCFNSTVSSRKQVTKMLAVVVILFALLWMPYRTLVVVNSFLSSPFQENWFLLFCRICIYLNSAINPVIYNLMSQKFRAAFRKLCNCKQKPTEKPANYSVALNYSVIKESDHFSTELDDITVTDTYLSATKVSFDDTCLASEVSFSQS
Summary of the method: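 Screening used HEK293 cells engineered with TRHR, with a brief 5 min room-temperature compound exposure preceding addition of TRH to 1 nM. The read-out was kinetic calcium-dye fluorescence, concentration-response from 15 doses in triplicate.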

[19] = molecular target: Estrogen receptor (Homo sapiens) (UniProt P03372); assay: qHTS assay to identify small molecule agonists of the estrogen receptor alpha (ER-alpha) signaling pathway in the presence of an antagonist (AID 1259383; calls by dose curve; also: top concentration of the series differs between compounds; nearly all actives have a fitted effect of over 15% in size)
Chain of Estrogen receptor (Homo sapiens) (P03372 whole entry, looked up): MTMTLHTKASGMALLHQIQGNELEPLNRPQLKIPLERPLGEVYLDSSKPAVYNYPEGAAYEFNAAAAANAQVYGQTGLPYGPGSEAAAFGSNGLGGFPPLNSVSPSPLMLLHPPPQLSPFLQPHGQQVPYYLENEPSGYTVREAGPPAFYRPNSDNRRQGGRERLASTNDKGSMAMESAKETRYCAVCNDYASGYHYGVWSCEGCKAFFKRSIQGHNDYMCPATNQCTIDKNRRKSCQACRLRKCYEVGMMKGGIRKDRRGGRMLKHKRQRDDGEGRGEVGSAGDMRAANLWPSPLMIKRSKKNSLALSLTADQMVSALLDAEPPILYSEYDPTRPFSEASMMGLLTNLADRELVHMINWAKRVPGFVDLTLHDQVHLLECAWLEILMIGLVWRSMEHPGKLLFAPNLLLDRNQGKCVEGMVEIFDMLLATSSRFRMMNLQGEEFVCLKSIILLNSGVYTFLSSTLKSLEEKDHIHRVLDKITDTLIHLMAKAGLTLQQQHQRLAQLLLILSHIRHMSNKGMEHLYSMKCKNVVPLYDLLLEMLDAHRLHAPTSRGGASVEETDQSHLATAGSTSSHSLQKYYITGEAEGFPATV
Summary of the method: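 Using VM7Luc4E2 cells seeded 24hr before treatment, antagonist ICI-182,780 (10.0nM final) was added, followed by compounds at 15 concentrations. Plates incubated 22hr; ONE-Glo luminescence quantified reporter activity.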

[20] = molecular target: Thyrotropin receptor (Homo sapiens) (UniProt P16473); assay: qHTS assay to identify small molecule antagonists of the thyroid stimulating hormone receptor (TSHR) signaling pathway (AID 1259385; calls by dose curve; also: nearly all actives have a fitted effect of over 20% in size)
Chain of Thyrotropin receptor (Homo sapiens) (P16473 whole entry, looked up): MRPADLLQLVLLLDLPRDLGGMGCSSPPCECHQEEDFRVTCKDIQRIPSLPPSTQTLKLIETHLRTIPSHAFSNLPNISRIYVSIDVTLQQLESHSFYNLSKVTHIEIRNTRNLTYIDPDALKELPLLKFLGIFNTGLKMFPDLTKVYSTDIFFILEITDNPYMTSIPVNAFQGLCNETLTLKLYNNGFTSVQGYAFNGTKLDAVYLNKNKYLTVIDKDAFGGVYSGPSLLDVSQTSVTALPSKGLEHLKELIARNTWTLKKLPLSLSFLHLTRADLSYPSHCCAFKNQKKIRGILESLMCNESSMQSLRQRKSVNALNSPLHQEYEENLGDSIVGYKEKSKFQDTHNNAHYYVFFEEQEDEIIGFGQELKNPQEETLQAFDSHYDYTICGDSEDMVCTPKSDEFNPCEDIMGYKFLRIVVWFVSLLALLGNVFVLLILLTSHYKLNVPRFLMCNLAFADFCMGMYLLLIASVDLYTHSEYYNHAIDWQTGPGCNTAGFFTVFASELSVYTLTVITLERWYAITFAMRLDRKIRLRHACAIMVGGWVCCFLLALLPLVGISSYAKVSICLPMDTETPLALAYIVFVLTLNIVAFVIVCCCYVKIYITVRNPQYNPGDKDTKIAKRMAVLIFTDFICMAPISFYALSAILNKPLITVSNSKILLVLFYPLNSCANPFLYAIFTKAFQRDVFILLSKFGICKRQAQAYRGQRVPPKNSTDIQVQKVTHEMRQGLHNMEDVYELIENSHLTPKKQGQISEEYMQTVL
Summary of the method: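 TSHR-HEK293 cells were plated and held 18 h at 37C/5% CO2, then given compound plus Ro20-1724 and stimulated with TSH at 1.5 ng/mL final. After 30 min at room temperature, cAMP was detected with cAMP-d2/anti-cAMP-cryptate (1 h) by fluorescence.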
% is scaled to controls: 0 for no effect and ±100 for the full control effect.

COc1ccc(OC)c(Cl)c1
inactive: outcome [1] | Potency [2] | Potency [3] | outcome [4] | Potency [5] | Potency [6] | Potency [7] | outcome [8] | outcome [9] | Potency [10] | Potency [11] | Potency [12] | Potency [13] | Potency [14] | outcome [15] | outcome [16] | outcome [17] | outcome [18]

COCCOCCOCCOCCO
inactive: outcome [1] | Potency [2] | Potency [3] | outcome [4] | Potency [5] | Potency [6] | Potency [7] | outcome [8] | outcome [19] | outcome [9] | outcome [20] | Potency [10] | Potency [11] | Potency [12] | Potency [13] | Potency [14] | outcome [15] | outcome [16] | outcome [17] | outcome [18]

CCCOC(=O)C(C)O (stereo unspecified)
inactive: outcome [1] | Potency [2] | Potency [3] | outcome [4] | Potency [5] | Potency [6] | Potency [7] | outcome [8] | outcome [19] | outcome [9] | Potency [10] | Potency [11] | Potency [12] | Potency [13] | Potency [14] | outcome [15] | outcome [16] | outcome [17] | outcome [18]

N[C@@H](COP(=O)(O)O)C(=O)O
inactive: activity change [1] -1.5% [at 18.9 µM] | activity change, negative = inhibition [2] 28.3% [at 19 µM] | activation [3] 0.272% [at 19 µM] | activity, negative = inhibition [4] 18.6% [at 19 µM] | activity change, negative = cytotoxicity [5] -2.46% [at 19 µM] | activity change, negative = cytotoxicity [6] 5.8% [at 19 µM] | activity change, negative = cytotoxicity [8] 9.58% [at 19 µM] | cAMP activity change [9] 0.501% [at 18.9 µM] | activity change, negative = inhibition [20] -0.736% [at 19 µM] | activity change, negative = cytotoxicity [10] 0.187% [at 19 µM] | activation [11] 0.26% [at 19 µM] | activity change, negative = inhibition [12] 6.07% [at 18.9 µM] | activity change, negative = cytotoxicity [13] -0.532% [at 18.9 µM] | activity change, negative = cytotoxicity [14] 13.8% [at 19 µM] | viability change, negative = cytotoxic [15] -0.3% [at 15.8 µM] | activity change, negative = cytotoxicity [16] 0.5% [at 15.8 µM] | activation [17] -0.654% [at 15.8 µM] | activity, negative = inhibition [18] -1.81% [at 10.5 µM]

CNC(=O)[C@H]1O[C@@H](n2cnc3c(NCc4cc(Cl)ccc4OCc4cc(C)no4)ncnc32)[C@H](O)[C@@H]1N
inactive: outcome [1] | Potency [2] | Potency [3] | outcome [4] | Potency [5] | Potency [6] | Potency [7] | outcome [8] | outcome [19] | outcome [9] | outcome [20] | Potency [10] | Potency [11] | Potency [12] | Potency [13] | Potency [14] | outcome [15] | outcome [16] | outcome [18]

CC(C)=O
inactive: outcome [1] | Potency [2] | Potency [3] | outcome [4] | Potency [5] | Potency [6] | Potency [7] | outcome [8] | outcome [19] | outcome [9] | outcome [20] | Potency [10] | Potency [11] | Potency [12] | Potency [13] | Potency [14] | outcome [15] | outcome [16] | outcome [17] | outcome [18]

C=CCCCCCCCCCCCC
inactive: outcome [1] | Potency [2] | Potency [3] | outcome [4] | Potency [5] | Potency [6] | Potency [7] | outcome [8] | outcome [9] | outcome [20] | Potency [10] | Potency [13] | Potency [14] | outcome [15] | outcome [16] | outcome [17] | outcome [18]
